Reference: PubChem BioAssay (EPA / NIEHS)
Several values for one entry are separate records, joined by “and”; a condition that tells them apart may be missing. Equal values may be shown once. Records with an inconclusive call do not appear. The source holds several records for some structures; these can differ, active in one and inactive in another. Activity calls are given as the source filed them. The calls were made as follows: active = hit-call score of the fitted dose curve at least 0.9, where 1 is the maximum; inconclusive = response in the unintended direction; inactive = score below 0.9.

Assay: TOX21_p53_BLA_p3_viability: Viability Assessment in the Tox21 HCT-116 p53 Agonism Beta-lactamase Assay, Phase 3 (AID 2283593);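 also: cells exposed to compound for 16 h before reading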
Source text: TOX21_p53_BLA_p3 is a cell-based, single-readout assay that uses HCT116, a human intestinal cell line, […] in a 1536-well plate.TOX21_p53_BLA_p3_viability is an assay readout measuring cellular ATP content and detected with CellTiter-Glo Luciferase-coupled ATP quantitation.TOX21_p53_BLA_p3_viability used a type of viability reporter where loss-of-signal activity can be used to understand changes in the cell viability. Furthermore, this assay endpoint can be referred to as a secondary readout, because this assay has produced multiple assay endpoints where this one serves a viability function. To generalize the intended target to other relatable targets, this assay endpoint is annotated to the cell cycle intended target family, where the subfamily is cytotoxicity.
Thawing Method: Place 14 mL of pre-warmed thaw medium into a 15 mL of conical tub. Remove the vial of cells to be thawed from liquid nitrogen and thaw rapidly by placing at 37C in a water bath with gentle agitation for 1-2 minutes. Decontaminate the vial by wiping with 70% ethanol before opening in a biological safety cabinet. Transfer the vial contents drop-wise into 14 mL of thaw medium in a sterile 15-mL conical tub. Centrifuge cells at 900 rpm for 4 minutes and resuspend in thaw medium. Transfer contents to the T75 tissue culture flask containing Thaw Medium and place flask in a humidified 37C/5% CO2 incubator. Switch to growth medium at first passage.Propagation Method: Aspirate medium, rinse once in DPBS, add 0.25% Trypsin/EDTA and swirl to coat the cell evenly. Add an equal volume of Growth Medium to inactivate Trypsin after 2-3 minutes incubation at 37C. Centrifuge cells at 900 rpm for 4 minutes and resuspend in growth medium. Cell should be passage or fed at least twice a week.Assay Protocol: Harvest cells from culture in growth medium and resuspend in assay medium. 2.2 Dispense 4000 cells/5 uL/well into 1536-well black/clear bottom plates using a Multidrop dispenser. After the cells were incubated at 37C for 5 hours, 23 nL of compounds dissolved in DMSO were transferred to the assay plate by a PinTool resulting in a 217-fold dilution. Incubate the plates for 16 hours at 37C, 5% CO2. Add 1 uL of 6X LiveBLAzer FRET B/G (CCF4-AM) Substrate Mixture to each well using a BioRAPTR dispenser and incubate the plates at room temperature for 2 hours. Measure fluorescence intensity at 460 and 530 nm emission and 405 nm excitation by an Envision detector. Data is expressed as the ratio of 460nm/530nm emissions. Add 4 uL of Cell-titer Glo to each well using BioRAPTR and incubate the plates at room temperature for […]. For cell viability readout that measures cytotoxicity, 4 ul/well of CellTiter-Glo reagent was added into the assay plates using a Flying Reagent Dispenser. After 30 min incubation at room temperature, the luminescence intensity in the plates was measured using a ViewLux plate reader.
With `COc1cc(/C=C/C(=O)CC(=O)/C=C/c2ccc(O)c(OC)c2)ccc1O` the AC50 was 57.5 µM (active) and 19.8 µM (active) and the outcome was “inactive”. For `FC(F)(F)C(F)(F)C(F)(F)C(F)(F)C(F)(F)C(F)(F)CCI`, the outcome was “inactive”. For `COc1cc(-c2nc(NC(=O)c3cc4cc(C)cc(C)c4n3CC(=O)O)sc2CCC2CCCCC2)c(OC)cc1Cl`, the AC50 was 5.1 µM (active). In the case of `CC1=C(/C=C/C(C)=C/C=C/C(C)=C/CO)C(C)(C)CCC1`, the outcome is reported as “inactive”. In the case of `O=C(OCCCCCOC(=O)c1ccccc1)c1ccccc1`, the outcome is reported as “inactive”. With `Cc1ccc(C)c(C)c1` the outcome was “inactive”. With `O=c1[nH]cc(F)c(=O)[nH]1` the outcome was “inactive” and the AC50 was 882 nM (active) and 2.38 µM (active). With `CN1CCCC1=O` the outcome was “inactive”. With `C[Si]1(C)O[Si](C)(C)O[Si](C)(C)O[Si](C)(C)O1` the outcome was “inactive”. For `CC(C)(C)c1cc(O)c(C(C)(C)C)cc1O`, the outcome was “inactive”. In the case of `COc1ccc2c(c1)c(CC(=O)O)c(C)n2C(=O)c1ccc(Cl)cc1`, the outcome is reported as “inactive”. With `Cc1cccc(C)c1O` the outcome was “inactive”. With `Cc1nc(C)nc(N2C[C@@H](C)N(c3ccnc([C@@H](C)O)n3)[C@@H](C)C2)n1` the outcome was “inactive”. In the case of `O=C(O)Cc1ccccc1Nc1c(Cl)cccc1Cl`, the outcome is reported as “inactive”. In the case of `CCCCCCCCCCCCCO`, the outcome is reported as “inactive”. In the case of `CN[C@H]1CC[C@@H](c2ccc(Cl)c(Cl)c2)c2ccc(S(N)(=O)=O)cc21`, the AC50 is reported as 71.7 µM (active). In the case of `Nc1ccc(S(=O)(=O)c2ccc(N)cc2)cc1`, the outcome is reported as “inactive”. In the case of `C[C@]12C=CC(=O)C=C1CC[C@@H]1[C@@H]2C(=O)C[C@@]2(C)[C@H]1CC[C@]2(O)C(=O)CO`, the outcome is reported as “inactive”. In the case of `COc1cc(C=O)ccc1O`, the outcome is reported as “inactive”. For `CCCCc1ccc2c(n1)[C@@H](c1ccc(OC)cc1C[C@H](C)C(=O)O)[C@H](C(=O)O)[C@H]2c1ccc2c(c1)OCO2`, the outcome was “inactive”. For `CN1CCN(Cc2cc(-c3ccc4[nH]c(=O)oc4c3)co2)[C@@H](c2ccc(F)cc2)C1`, the outcome was “inactive”. For `O=C(O)CCCCC(=O)O`, the outcome was “inactive”. For `CC(=O)C(C)=CC1C(C)=CCCC1(C)C` (stereo not given), the outcome was “inactive”. In the case of `O=c1c(O)c(-c2ccc(O)c(O)c2)oc2cc(O)cc(O)c12`, the outcome is reported as “inactive”. In the case of `CCCCCCCC=O`, the outcome is reported as “inactive”. For `Cc1oc(-c2ccccc2)nc1CCOc1cccc2c1ccn2CCC(=O)O`, the outcome was “inactive”. With `CCNc1cccc(C)c1` the outcome was “inactive”. With `CCOC(=O)C(C)(C)Oc1ccc(Cl)cc1` the outcome was “inactive”. In the case of `Cc1ccc(C(C)C)c(O)c1`, the outcome is reported as “inactive”. In the case of `CNC(=O)[C@H]1O[C@@H](n2cnc3c(NCc4cc(Cl)ccc4OCc4cc(C)no4)ncnc32)[C@H](O)[C@@H]1N`, the outcome is reported as “inactive”. In the case of `CCCCCCCCCCCC(=O)OC`, the outcome is reported as “inactive”. With `CCCCCCCCCCCCCCCC` the outcome was “inactive”. With `CC(=O)OCCOCCOCCOC(C)=O` the outcome was “inactive”. For `Oc1ccc2ccccc2c1N=Nc1ccccc1`, the outcome was “inactive”. With `CCCCC(CC)COC(=O)CC(C(=O)OCC(CC)CCCC)S(=O)(=O)O` (stereo not given) the outcome was “inactive” and the AC50 was 71.8 µM (active) and 65 µM (active) and 42 µM (active). With `Cc1ccc(N(C)C)cc1` the outcome was “inactive”. For `CCOc1ccc2c(c1)C(C)=CC(C)(C)N2`, the outcome was “inactive”.
